Results: PubChem BioAssay AID2113 (National Center for Advancing Translational Sciences (NCATS), 2009)
Inconclusive results are not listed. Entries that show only a call come without a potency. Active and inactive are the calls of the source. Calls follow the shape of the dose curve; as a rule, active = well fitted curve in either direction with a large enough effect; inconclusive = small, poorly fitted or top-dose-only effect; inactive = no such curve, though single readings can be large or run the other way. Residues, ends and D or L forms follow the SMILES beside them.
Potency is read from the fitted curve at half-maximal effect.

The compounds below were run against Lysosomal alpha-glucosidase (Homo sapiens) (UniProt P10253) (assay: Confirmation of Inhibitors and Activators of Human alpha-Glucosidase From Spleen Homogenate). Conditions: alpha-glucosidase enzyme activity; series mostly up to 60.5 µM.
Description: NIH Chemical Genomics Center [NCGC]
NIH Molecular Libraries Probe Production centers Network [MLPCN]
Assay Submitter (PI): Wei Zheng
Alpha-glucosidase is responsible for hydrolysis of terminal, non-reducing 1,4-linked alpha-D-glucose residues with release of alpha-D-glucose. It is a lysosomal hydrolase that is required for the degradation of a small percentage (1-3%) of cellular glycogen in human. Deficiency of this enzyme results in glycogen-storage disease type II (GSDII), also referred to as Pompe disease, an autosomal recessive disorder. Structurally normal glycogen is accumulated in lysosomes and cytoplasm in affected patients, primarily in muscle tissues. Excessive glycogen storage within lysosomes may interrupt normal functioning of other organelles and leads to cellular injury. In turn, this leads to enlargement and dysfunction of the entire organ involved (eg, cardiomyopathy and muscle weakness).
It has reported that the improper folding and trafficking of alpha-glucosidase resultinged from the genetic mutations may account for a significant number of Pomrope patients. […] We optimized this alpha-glucosidase assay in 1536-well plate format for identifying the novel small molecule inhibitors with the structures other than the sugar analogs in order to develop the new pharmacological chaperones. In particular, this assay is directed towards discovering compounds active in a more natural setting, tissue homogenate, that may have been missed by screens of the purified enzyme under more stringent conditions. This assay attempted to confirm hits from the primary screening.
NCGC Assay Protocol Summary:
This is a fluorogenic enzyme assay with 4-methylumbelliferyl-alpha-D-glucopyranoside as the substrate and human spleen homogenate containing alpha-glucosidase as the enzyme preparation. Upon hydrolysis of this fluorogenic substrate, the resulting product, 4-methylumbelliferone (which excites at 365 nm and emits at 440 nm) can be detected by a fluorescence plate reader. Data were normalized to the controls for basal activity (without enzyme) and 100% activity (with enzyme). The AC50 values were determined from concentration-response data modeled with the standard Hill equation.
Assay buffer: 50 mM citric acid (titrated with potassium phosphate to pH 5.0), 0.01% Tween-20 (pH 5.0 is an optimal condition for this enzyme assay)
1536-well assay protocol for the alpha-glucosidase from human spleen homogenate:
(1) Add 2 ul/well spleen homogenate (1 ug)
(2) Add 23 nL compounds in DMSO solution. The final titration was 0.5 nM to 58 uM.
(3) Add 2 ul of substrate (1 mM final)
(4) Incubate at 37 C for 40 min
(5) Add 2 ul stop solution (1M NaOH and 1M Glycine mixture, pH 10)
(6) Detect the assay plate in a ViewLux plate reader (PerkinElmer) with Ex=365 nm and Em=440nm.
Keywords: Alpha-glucosidase, Pompe Disease, pharmacological chaperone, chaperone therapy, high throughput screening, alpha-glucosidase inhibitor, MLSMR, MLSCN, NIH Roadmap, qHTS and NCGC
For `Clc1ncc(C#Cc2ccccc2)c2ncncc12`, the Potency was “inactive”.
In the case of `O=C(CCc1cccc(S(=O)(=O)N2CCOCC2)c1)NN=C1c2ccccc2-c2ccccc21`, the Potency is reported as “inactive”.
In the case of `Cc1sc(-c2cc3ccccc3oc2=O)nc1-c1ccc(Cl)cc1`, the Potency is reported as “inactive”.
`CCc1sc(-c2cc3cccc(OC)c3oc2=O)nc1-c1ccccc1` was tested, and the Potency was “inactive”.
In the case of `CCCN1CNc2c(c(=O)[nH]c(=S)n2Cc2ccc(OC)c(OC)c2)C1`, the Potency is reported as 12.6 µM (active).
For `CCCN1CNc2c(c(=O)[nH]c(=S)n2CCC)C1`, the Potency was “inactive”.
For `COC(=O)CSc1cc([N+](=O)[O-])ccc1NC(=O)OC`, the Potency was “inactive”.
With `N#C/C(=C\c1c(N2CCCCC2)nc2ccccn2c1=O)C(=O)NC1CCS(=O)(=O)C1` (stereo not given) the Potency was 14.1 µM (active).
With `Cc1noc(C)c1S(=O)(=O)N(CC(=O)N1CCc2ccccc21)c1ccc(C(C)C)cc1` the Potency was “inactive”.
For `CC(=O)Oc1ccc2cc(-c3nc(-c4ccccc4)c(C)s3)c(=O)oc2c1`, the Potency was “inactive”.
With `O=C(c1ccc2ccccc2c1)N1CCN(S(=O)(=O)c2ccccc2)CC1` the Potency was “inactive”.
With `O=S(=O)(c1ccccc1Cl)N1CCOCC1` the Potency was “inactive”.
With `COc1ccc(CCn2c3c(c(=O)[nH]c2=O)C(NC(=O)c2cccs2)(C(F)(F)F)C(=O)N3)cc1OC` (stereo not given) the Potency was “inactive”.
In the case of `COc1ccc2nc(-c3ccc(N(C)C)cc3)sc2c1`, the Potency is reported as 7.08 µM (active).
For `O=C(O)c1c(-c2ccccc2)c2oc3ccccc3c2[nH]c1=O`, the Potency was “inactive”.
`CC(C)NCC(O)COc1cccc2[nH]ccc12` (stereo not given) was tested, and the Potency was “inactive”.
For `C(=C/c1nccc2c1[nH]c1ccccc12)/c1ccc2c(c1)OCO2`, the Potency was “inactive”.
For `O=S(=O)(c1ccc2nc(-c3ccco3)c(-c3ccco3)nc2c1)N1CCOCC1`, the Potency was “inactive”.
In the case of `CN1CC=C2C(C#N)=C(N)C(C#N)(C#N)[C@H](c3cccc(Cl)c3)C2C1` (stereo not given in full), the Potency is reported as “inactive”.
`Cc1sc(-c2cc3cc(Br)ccc3oc2=O)nc1-c1ccccc1` was tested, and the Potency was “inactive”.
With `CC(=O)c1ccc(N2CCN(C(=O)c3ccc4c(c3)CCC(=O)N4)CC2)cc1` the Potency was “inactive”.
In the case of `COc1ccc(CCn2c(N)cc(=O)[nH]c2=O)cc1OC`, the Potency is reported as “inactive”.
In the case of `Cc1ccc(S(=O)(=O)N2CCOCC2)cc1`, the Potency is reported as “inactive”.
For `CCCC[C@H](NC(=O)[C@@H]1CCCN1C(=O)[C@H]1CCCN1C(=O)[C@H](Cc1ccccc1)NC(=O)[C@@H](Cc1c[nH]c2ccccc12)NC(=O)[C@H](C)NC(=O)[C@H](CCCN=C(N)N)NC(=O)OC(C)(C)C)C(N)=O` (HELM PEPTIDE1{[CC(C)(C)OC(=O)[*:2]].R.A.[dW].F.[dP].P.[Nle].[am]}$$$$V2.0), the Potency was “inactive”.
`O=S(=O)(c1ccc(Br)cc1)N1CCOCC1` was tested, and the Potency was “inactive”.
With `COc1ccc(C#Cc2cnc(Cl)c3cncnc23)cc1OC` the Potency was “inactive”.
For `O=C1Cc2cc(S(=O)(=O)N3CCN(c4ccc(O)cc4)CC3)ccc2N1`, the Potency was 6.68 µM [inhibitor] (active).
`COc1ccc(/C=C/c2nnc(NC(=O)CSc3ccc(C)cc3)s2)cc1` was tested, and the Potency was “inactive”.
With `O=S(=O)(c1ccc(F)cc1)N1CCOCC1` the Potency was “inactive”.
In the case of `CN1c2ccccc2-c2nc3ccccc3n2C1c1ccccn1` (stereo not given), the Potency is reported as 14.1 µM (active).
`COc1ccc(NS(=O)(=O)c2ccc(O)c(NC(=O)c3cc4c(C)nn(-c5ccc(F)cc5)c4s3)c2)cc1` was tested, and the Potency was “inactive”.
With `c1ccc(-c2nc3nc4ccccc4nc3n2CC2CCCO2)cc1` (stereo not given) the Potency was “inactive”.
`COc1ccccc1N1CCN(C(c2cccs2)C(C)NC(=O)c2cccs2)CC1` (stereo not given) was tested, and the Potency was “inactive”.
For `COc1ccc(S(=O)(=O)N2CCOCC2)cc1`, the Potency was “inactive”.
For `N=c1sccn1CC(=O)Nc1cc(S(=O)(=O)N2CCCC2)ccc1Cl`, the Potency was “inactive”.
For `CCCN1CNc2c(c(=O)[nH]c(=S)n2CCc2cc(OC)ccc2OC)C1`, the Potency was 20 µM (active).
In the case of `Cc1cc(C)nc(SCc2cc(=O)c(OC(=O)c3ccco3)co2)n1`, the Potency is reported as “inactive”.
`COCCn1c(=NC(=O)c2ccc3c(c2)OCO3)c(C#N)cc2c(=O)n3cccc(C)c3nc21` was tested, and the Potency was “inactive”.
In the case of `COc1cc2c(cc1OC)-c1cc(OCc3ccccc3Cl)nc(=O)n1CC2`, the Potency is reported as “inactive”.
`CCCN1CNc2c(c(=O)[nH]c(=S)n2CCc2cccs2)C1` was tested, and the Potency was 35.5 µM (active).
